Reference: PubChem BioAssay (Tox21)
Records with an inconclusive call do not appear. Calls of active or inactive are those of the source. Unless noted, calls follow the shape of the dose curve; as a rule, active = well fitted curve in the direction sought with a large enough effect in the repeat runs; inconclusive = weak or mixed curves; inactive = no such curve, though single readings can be large; an effect the other way counts as inactive or inconclusive.

What was measured:
[1] = qHTS assay to identify small molecule agonists of the vitamin D receptor (VDR) signaling pathway - cell viability counter screen (AID 743224); also: series mostly up to about 63 µM; % is scaled to controls: 0 for no effect and ±100 for the full control effect; nearly all actives have a fitted effect of over 50% in size
Procedure, shortened: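 Viability is measured in the same wells as the VDR-bla reporter assay: after 16 h compound treatment and 2 h substrate loading, CellTiter-Glo is added and luminescence read 30 min later.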

[2] = qHTS assay to identify small molecule antagonists of the vitamin D receptor (VDR) signaling pathway - cell viability counter screen (AID 743225); also: % is scaled to controls: 0 for no effect and ±100 for the full control effect; nearly all actives have a fitted effect of over 50% in size
Procedure, shortened: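 Luminescent cell viability (CellTiter-Glo) in VDR-bla HEK 293T cells after 16 h compound exposure at 37C in the presence of 3 nM final 1-alpha,25-dihydroxy vitamin D3.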

[3] = qHTS assay to identify small molecule agonists of the NFkB signaling pathway (AID 1159509; active = well fitted curve in the direction sought with a large enough effect in the signal ratio in the repeat runs, not every such curve was filed as active; the % refers to the signal ratio; also: series mostly up to about 61 µM; % is scaled to controls: 0 for no effect and ±100 for the full control effect)
Procedure, shortened: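 NFkB-bla ME-180 cells with a beta-lactamase reporter under an NF-kB response element were plated overnight, treated with compounds in DMSO for 5 hr at 37 C, then loaded with FRET substrate for 1.5 hr at room temperature.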

[4] = qHTS assay to identify small molecule agonists of the endoplasmic reticulum stress response signaling pathway (AID 1159516; active = well fitted activation curve with a large enough effect in the signal ratio in the repeat runs, not every such curve was filed as active; the % refers to the signal ratio; also: % is scaled to controls: 0 for no effect and ±100 for the full control effect)
Procedure, shortened: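 Tox21 10K library screened in quantitative HTS format on ESRE-bla HeLa cells, a beta-lactamase reporter under ER stress response element control; 5 hr treatment, FRET read.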

[5] = qHTS assay to identify small molecule agonists of the endoplasmic reticulum stress response signaling pathway - cell viability counter screen (AID 1159517; calls by dose curve; also: series mostly up to about 61 µM; % is scaled to controls: 0 for no effect and ±100 for the full control effect; nearly all actives have a fitted effect of over 50% in size)
Procedure, shortened: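 Cells, HeLa ESRE-bla; density, 1,500/well; dosing, 5 hr at 37 C, 5% CO2; readout, CellTiter-Glo luminescence after 30 min RT.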

[6] = qHTS assay to identify small molecule antagonists of the retinoid-related orphan receptor gamma (ROR-gamma) signaling pathway - cell viability counter screen (AID 1159520); also: % is scaled to controls: 0 for no effect and ±100 for the full control effect; nearly all actives have a fitted effect of over 50% in size
Procedure, shortened: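 Cytotoxicity was read from cellular ATP (CellTiter-Glo luminescence) after 16 hr at 37 C with 1 uM doxycycline induction. The inducer was added 2 hr after compound transfer to Tet-on ROR gamma CHO cells.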

[7] = molecular target: Nuclear receptor ROR-gamma (Homo sapiens) (UniProt P51449); assay: qHTS assay to identify small molecule antagonists of the retinoid-related orphan receptor gamma (ROR-gamma) signaling pathway (AID 1159521)
Procedure, shortened: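 CHO cells expressing RORγ under a TET-on promoter, luciferase under RORE control. Dox 1 uM final, 16 h; compounds added 2 h prior. Luminescence decrease measured.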

[8] = qHTS assay to identify small molecule agonists of the AP-1 signaling pathway - cell viability counter screen (AID 1159525; calls by dose curve; also: nearly all actives have a fitted effect of over 55% in size)
Procedure, shortened: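 Luminescent ATP readout (Cell Titer Glo, 30 min RT), normalised to DMSO and tetra n-octyl ammonium bromide controls. Cells were ME-180 AP-1-bla in 0.5% dialyzed FBS Opti-MEM, with a 5 h, 37 °C compound exposure.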

[9] = qHTS assay to identify small molecule agonists of the AP-1 signaling pathway (AID 1159526; calls by dose curve; also: % is scaled to controls: 0 for no effect and ±100 for the full control effect)
[10] = molecular target: Retinoic acid receptor RXR-alpha (Homo sapiens) (UniProt P19793); assay: qHTS assay to identify small molecule agonists of the RXR signaling pathway (AID 1159527; calls by dose curve; also: % is scaled to controls: 0 for no effect and ±100 for the full control effect; nearly all actives have a fitted effect of over 35% in size)
Retinoic acid receptor RXR-alpha (Homo sapiens), sequence (P19793 whole entry, looked up): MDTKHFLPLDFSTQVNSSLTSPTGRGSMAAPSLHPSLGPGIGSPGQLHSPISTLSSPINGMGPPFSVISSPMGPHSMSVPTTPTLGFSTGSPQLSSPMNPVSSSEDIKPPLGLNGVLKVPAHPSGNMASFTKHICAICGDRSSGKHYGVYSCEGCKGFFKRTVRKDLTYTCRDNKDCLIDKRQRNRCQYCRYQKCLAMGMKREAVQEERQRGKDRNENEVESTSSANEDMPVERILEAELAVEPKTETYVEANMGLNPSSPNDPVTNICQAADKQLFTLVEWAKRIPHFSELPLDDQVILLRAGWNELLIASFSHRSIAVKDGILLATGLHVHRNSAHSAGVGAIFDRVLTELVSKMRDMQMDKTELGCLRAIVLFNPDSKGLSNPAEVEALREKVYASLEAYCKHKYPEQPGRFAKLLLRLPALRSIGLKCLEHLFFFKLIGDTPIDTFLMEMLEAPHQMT
Procedure, shortened: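 Beta-lactamase reporter assay, agonist format. Engineered HEK 293T line, charcoal-stripped FBS at 2%, overnight (16 hr) exposure, fluorescence at 460 and 530 nm after 405 nm excitation.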

[11] = qHTS assay to identify small molecule agonists of the RXR signaling pathway - cell viability counter screen (AID 1159529)
Procedure, shortened: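 Same-well viability check after the LiveBLAzer FRET read: CellTiter-Glo added, luminescence measured after 30 min at room temperature. Reporter HEK 293T cells had been treated with compounds for 16 hr following a 5 hr preincubation.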

[12] = qHTS assay to identify small molecule antagonists of the retinoid acid receptor (RAR) signaling pathway - cell viability counter screen (AID 1159551); also: % is scaled to controls: 0 for no effect and ±100 for the full control effect; nearly all actives have a fitted effect of over 35% in size
Procedure, shortened: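 Cytotoxicity counter screen in C3RL4 cells: 6 h compound exposure with 1 uM retinol (final), viability from cellular ATP by luminescence.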

[13] = qHTS assay to identify small molecule antagonists of the estrogen related receptor (ERR) signaling pathway - cell viability counter screen (AID 1224818);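 also: series mostly up to about 46 µM; viability measured after 17.5 h of compound exposure; % is scaled to controls: 0 for no effect and ±100 for the full control effect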
Procedure, shortened: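 Cells carrying the ERR pathway reporter were seeded and incubated for 6 hours before compound addition. After a 17.5-hour exposure at 37 C, live-cell protease activity was measured by CellTiter-Fluor fluorescence following 30 minutes of incubation.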

[14] = qHTS assay to identify small molecule antagonists of the estrogen related receptor (ERR) signaling pathway (AID 1224819)
Procedure, shortened: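 Compounds dissolved in DMSO were pin-transferred onto ERR cells that had been plated 6 h earlier, and cells were then incubated 18 h at 37 C; signal was luciferase luminescence via One-Glo.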

[15] = qHTS assay to identify small molecule agonists of the estrogen related receptor (ERR) signaling pathway (AID 1224820); also: % is scaled to controls: 0 for no effect and ±100 for the full control effect
Procedure, shortened: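 ERR reporter cells (NTP line) plated 2,000/well, incubated 6 h at 37 C/5% CO2, then pinned with compounds in DMSO and held 18 h at 37 C. One-Glo added; luminescence read after 30 min at room temperature.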

[16] = qHTS assay to identify small molecule antagonists of the estrogen related receptor signaling pathway with the pleiotropic PPARgamma coactivator (PGC) cell viability counter screen (AID 1224822)
Procedure, shortened: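 Seed PGC/ERR cells (2,000/well); incubate 6 h at 37 C/5% CO2; pin-transfer compounds in DMSO; incubate 17.5 h at 37 C; add CellTiter-Fluor; after 30 min read fluorescence.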

[17] = qHTS assay to identify small molecule antagonists of the retinoic acid receptor (RAR) signaling pathway (AID 1159552)
Procedure, shortened: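 Readout: luciferase luminescence, 30 min post-reagent at RT. Setup: C3RL4 RARE reporter cells, compounds plus retinol 1 uM final, 6 hr incubation at 37 C and 5% CO2.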

[18] = qHTS assay to identify small molecule agonists of the NFkB signaling pathway - cell viability counter screen (AID 1159515; calls by dose curve; also: series mostly up to about 61 µM; % is scaled to controls: 0 for no effect and ±100 for the full control effect; nearly all actives have a fitted effect of over 55% in size)
Procedure, shortened: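 Multiplexed viability readout: after the 5 hr compound exposure and 1.5 hr FRET substrate step, CellTiter-Glo reagent went into the same NFkB-bla ME-180 wells; ATP luminescence was measured after 30 min at room temperature.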

[19] = qHTS assay to identify small molecule agonists of the retinoic acid receptor (RAR) signaling pathway (AID 1159553); also: % is scaled to controls: 0 for no effect and ±100 for the full control effect
Procedure, shortened: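 Agonist activity was scored in C3RL4 cells bearing a retinoic acid response element luciferase construct. Cells were treated with compounds for 6 hr at 37 C, and luciferase signal was measured as luminescence.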

[20] = tested on: estrogen-related receptor alpha (ERRalpha) with PGC-1alpha coactivator, human; assay: qHTS assay to identify small molecule antagonists of the estrogen related receptor signaling pathway with the pleiotropic PPARgamma coactivator (PGC) (AID 1224821; calls by dose curve)
Procedure, shortened: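 Cells engineered for PGC/ERR signalling (line from NTP) were plated 6 h at 37 C/5% CO2, then exposed to DMSO-dissolved compound for 18 h at 37 C. Luciferase activity was read by One-Glo luminescence after 30 min at room temperature.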

COC(=O)c1ccccc1C(=O)c1ccc(OCCN2CCCCC2)cc1
inactive: Potency [1] | outcome [2] | outcome [3] | outcome [4] | Potency [5] | outcome [6] | outcome [7] | outcome [8] | outcome [9] | Potency [10] | outcome [11] | outcome [12]

CC(=O)N[C@@H](CCC(=O)O)C(=O)O
inactive: Potency [1] | outcome [2] | outcome [3] | outcome [4] | Potency [5] | outcome [6] | outcome [7] | outcome [8] | outcome [9] | Potency [10] | outcome [12]

CC(C)(C)NC(N)=O
inactive: Potency [1] | outcome [2] | outcome [3] | Potency [5] | outcome [6] | outcome [7] | outcome [8] | outcome [9] | Potency [10] | outcome [11]

Cc1c(I)c(=O)n(-c2ccccc2)n1C
inactive: Potency [1] | outcome [2] | outcome [3] | outcome [4] | Potency [5] | outcome [6] | outcome [7] | outcome [8] | outcome [9] | Potency [10] | outcome [11] | outcome [12]

CCC(C=O)CC
inactive: Potency [1] | outcome [2] | outcome [3] | Potency [5] | outcome [6] | outcome [7] | outcome [9] | Potency [10] | outcome [11] | outcome [12]

CN1CCN(CC(=O)N2c3ccccc3C(=O)Nc3cccnc32)CC1
inactive: activity change, negative = cytotoxicity [1] 0.894% [at 5.95 µM] | viability change, negative = cytotoxic [2] -0.964% [at 6.95 µM] | activation [3] -0.0785% [at 6.95 µM] | activity change, negative = cytotoxicity [5] -3.52% [at 6.95 µM] | activity, negative = cytotoxicity [6] 3.19% [at 8.39 µM] | activity change, negative = inhibition [7] 14.7% [at 8.39 µM] | activation [9] -1.4% [at 6.97 µM] | activation [10] 4.73% [at 6.98 µM] | activity change, negative = cytotoxicity [11] 0.873% [at 6.97 µM] | outcome [13] | outcome [14] | outcome [15] | outcome [16]

CCOC(=O)c1ccc(OC(=O)CCCCCN=C(N)N)cc1
inactive: Potency [1] | outcome [2] | outcome [3] | outcome [4] | Potency [5] | outcome [6] | outcome [7] | outcome [8] | outcome [9] | Potency [10] | outcome [11] | outcome [17]

CC(=O)c1sc(C)nc1C
inactive: outcome [18] | outcome [4] | Potency [5] | outcome [6] | outcome [7] | outcome [8] | outcome [9] | Potency [10] | outcome [11] | outcome [12]

C[Si](C)(C)C
inactive: Potency [1] | outcome [3] | outcome [4] | Potency [5] | outcome [7] | outcome [9] | Potency [10] | outcome [11] | outcome [12]

O=C1c2ccccc2C(=O)N1CCl
inactive: Potency [1] | outcome [3] | outcome [4] | Potency [5] | outcome [6] | outcome [7] | outcome [8] | outcome [9] | Potency [10] | outcome [11] | outcome [12]

O=C(O)C(=O)Cc1ccccc1
inactive: Potency [1] | outcome [2] | outcome [3] | Potency [5] | outcome [6] | outcome [7] | outcome [8] | outcome [9] | Potency [10] | outcome [11] | outcome [17]

CC(=C(CCOC(=O)C(C)C)SSC(CCOC(=O)C(C)C)=C(C)N(C=O)Cc1cnc(C)nc1N)N(C=O)Cc1cnc(C)nc1N
inactive: Potency [1] | outcome [2] | outcome [3] | Potency [5] | outcome [7] | outcome [8] | outcome [9] | Potency [10] | outcome [11] | outcome [12] | Potency [19]

O=C(/N=N/C(=O)OCc1ccccc1)OCc1ccccc1
inactive: Potency [1] | outcome [2] | outcome [3] | outcome [4] | Potency [5] | outcome [7] | outcome [8] | outcome [9] | Potency [10] | outcome [11] | outcome [12] | outcome [17]

CCCCN
inactive: Potency [1] | outcome [2] | outcome [18] | outcome [4] | Potency [5] | outcome [7] | outcome [8] | outcome [9] | Potency [10] | outcome [11]

COC(=O)[C@@H]1[C@H]2C[C@H]3c4[nH]c5ccccc5c4CCN3C[C@@H]2CC[C@@H]1O
inactive: Potency [1] | outcome [2] | outcome [18] | Potency [5] | outcome [6] | outcome [7] | outcome [8] | outcome [9] | Potency [10] | outcome [11] | outcome [12] | outcome [13] | outcome [14] | outcome [20] | outcome [16]

O=C(CS(=O)Cc1ccco1)NC/C=C\COc1cc(CN2CCCCC2)ccn1 (configuration not stated)
inactive: Potency [1] | outcome [2] | outcome [18] | outcome [4] | Potency [5] | outcome [6] | outcome [7] | outcome [9] | Potency [10] | outcome [11] | outcome [12]

O=C(OCc1ccccc1)C(=O)OCc1ccccc1
inactive: Potency [1] | outcome [2] | outcome [18] | outcome [4] | Potency [5] | outcome [6] | outcome [7] | outcome [8] | outcome [9] | Potency [10] | outcome [11]

CCOc1cc(NC(C)=O)ccc1C(=O)OC
inactive: Potency [1] | outcome [2] | outcome [4] | Potency [5] | outcome [6] | outcome [7] | outcome [8] | outcome [9] | Potency [10] | outcome [11] | outcome [12]
